Source: PubChem (National Center for Advancing Translational Sciences (NCATS))
KinaseGlo FLuc: blocks Kinase-Glo luciferase, a counter-screen artifact; Potency, µM (highest dose often 38.3 µM), inactives show at the top dose activity change, negative = inhibition, most hits filed as inhibitors; Kinase-Glo luciferase, ATP luminescence, 8 min; Q27757; 200,000 tested, 0.28% active; further: on the % scale 0 is the no-effect control and ±100 the full control effect; nearly all actives have a fitted effect of over 60% in size
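Luminescence was the read-out, taken after 8-minute incubation at ambient temperature. Luciferase turned over luciferin with 10 uM ATP in imidazole pH 7.2 buffer containing KCl, MgCl2, Tween 20 and BSA.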
Rab9 promoter act: Rab9 promoter activation; Potency, µM (titrated, usually from 9.22 µM), for inactives: at the highest dose activation, negative = inhibition, hits mostly activators; Huh7 Rab9 promoter-luciferase reporter, luminescence, 24 h; 320,000 tested, 2.8% active; further: % of control where 0% means no effect; nearly all actives have a fitted effect of over 60% in size
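Quantitative HTS format; Huh7 Rab9-luciferase reporter cells (1500/well) receive compound 2 h post-plating, incubate 24 h at 37 °C, then get luciferase reagent for 10 min before luminescence reading.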
ELG1 genotoxic: induces genotoxicity in HEK293T cells with luciferase-tagged ELG1 | HEK293T ELG1-luciferase reporter, luminescence, 16 h | Potency, µM (highest dose often 46 µM), inactives show at the highest dose activity change, positive = activation, actives largely listed as activators | 330,000 tested, 1.3% active | AID 504466; further: % of control where 0% means no effect; nearly all actives have a fitted effect of over 60% in size
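Screening used a luciferase reporter fused to human ELG1 in HEK293T cells. Luminescence was read on a CCD plate imager after 16 hr exposure and 30 min ONE-Glo incubation.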
FLuc modulator: firefly luciferase modulation, counter-screen for miR-21 project. Potency, µM (doses to about 57.5 µM), for the others: at the top dose activity change, negative = inhibition, actives largely listed as inhibitors. AID 588342. purified FLuc, Km substrates, luminescence inhibition. 360,000 tested, 6.9% active. P08659;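 further: plate controls were vehicle for no effect and reference inhibitor for full effect; nearly all actives have a fitted effect of over 55% in size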
Target sequence (P08659 whole entry, looked up): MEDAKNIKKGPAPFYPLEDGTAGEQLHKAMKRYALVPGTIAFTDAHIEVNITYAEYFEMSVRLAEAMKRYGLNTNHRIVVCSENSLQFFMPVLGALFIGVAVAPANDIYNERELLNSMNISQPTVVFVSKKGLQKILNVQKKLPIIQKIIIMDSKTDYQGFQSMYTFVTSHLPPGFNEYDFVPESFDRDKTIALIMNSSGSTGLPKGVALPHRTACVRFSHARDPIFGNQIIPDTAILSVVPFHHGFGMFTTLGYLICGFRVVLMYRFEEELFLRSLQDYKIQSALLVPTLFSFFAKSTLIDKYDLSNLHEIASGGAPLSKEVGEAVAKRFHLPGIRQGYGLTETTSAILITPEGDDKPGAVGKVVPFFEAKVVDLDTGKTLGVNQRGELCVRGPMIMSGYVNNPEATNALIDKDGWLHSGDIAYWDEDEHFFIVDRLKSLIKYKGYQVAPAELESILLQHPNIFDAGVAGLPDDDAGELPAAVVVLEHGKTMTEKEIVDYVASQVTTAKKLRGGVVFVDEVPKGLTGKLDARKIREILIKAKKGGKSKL
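Purified P. pyralis luciferase, 10 nM final, with Km-level 10 uM D-luciferin and 10 uM ATP in 50 mM Tris acetate pH 7.5, 10 mM Mg acetate, 0.01% Tween-20, 0.05% BSA; 6-point qHTS titration about 60 µM downward; luminescence read.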
SMN2 splice up: increases expression of the SMN2 splice variant | HEK293 SMN2-luciferase splicing reporter, luminescence, 30-36 h | Potency, µM (series often up to 46.1 µM), inactives show top-dose activity change, positive = activation, actives largely listed as activators | 210,000 tested, 2.8% active | AID 1458; further: % of control where 0% means no effect; nearly all actives have a fitted effect of over 55% in size
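qHTS luciferase splicing reporter: luminescence rises when SMN2 exon 7 is included in transfected HEK293 cells. Compound exposure lasted 30-36 h at 37C, with 4.5 mM final sodium butyrate as control, followed by a ONE-Glo read.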
NPC1 prom act: NPC1 promoter activation | Huh7 NPC1 promoter luciferase reporter, 24 h | Potency, µM (highest dose often 9.22 µM), for inactives: at the highest dose activation, usual class: activators | 320,000 tested, 2.4% active | AID 485313; further: % of control where 0% means no effect; nearly all actives have a fitted effect of over 60% in size
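Huh7 cells stably carrying NPC1 promoter–luciferase, plated in Opti-MEM with 10% FBS for 2 h, were exposed to compound in DMSO for 24 h at 37 °C; luciferase reagent was added for 10 min and luminescence read.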
An asterisk follows results filed as active; u = inconclusive; x = no result shown; [ ] = remark or other dose. A selection: hits, their analogues and other compounds. The true share with any hit is near 7.5%. The call rests on the fitted dose curve; in most records, active means well fitted curve in the direction sought with a large enough effect; inconclusive means small, poorly fitted or top-dose-only effect, or another doubt; inactive means no such curve, though single readings can be large; an effect the other way counts as inactive or inconclusive. Potency means the concentration at half of the fitted maximal effect.

SMILES	KinaseGlo FLuc	Rab9 promoter act	ELG1 genotoxic	FLuc modulator	SMN2 splice up	NPC1 prom act
Cc1ccc(-c2nc(-c3nccc4ccccc34)oc2-c2ccccc2)cc1	-15%[7.66 µM]	3.2µM*	u	3µM*	3.5µM*	u
CNC(=O)COC(=O)/C=C/c1cn(-c2ccccc2)nc1-c1ccc2c(c1)OCCO2	3%	18%	-4%	-16%	-32%	-4%
CCN(CC)C(=O)COc1ccc2c(-c3ccccc3)cc(=O)oc2c1	x	-3%	0%	-7%	x	-5%
Cc1csc(NC(=O)CSCC(=O)O)c1-c1nc2ccccc2s1	x	0%	4%	-5%	x	-4%
CC(C)c1ccc(C2=CC(c3ccc(C(C)C)cc3)n3nnnc3N2)cc1 (configuration not stated)	x	x	x	2.7µM*	x	x
CC(=O)Nc1cccc(-c2nc3ccccc3[nH]2)c1	-29%	23%	4%	u	-34%	6%
Cc1cc(C)nc(NC(=O)/C=C/c2ccccc2Cl)n1	-16%	u	11%	u	u	28%
Cc1ccc(NC(=S)N(CCN(C)C)Cc2cccs2)cc1	-3%	-2%	-4%	0%	-20%	-8%
COc1ccc(-c2cc(C(=O)Nc3cc(C(F)(F)F)ccc3Cl)no2)cc1	x	x	x	-1%	2%	x
COc1ccc(/C=C/C(=O)c2ccc(C)c([N+](=O)[O-])c2)cc1O	-1%	-4%	9%	4.8µM*	2%	1%
COc1ccccc1N1CCN(/N=C\c2ccccc2)CC1	x	u	u	15µM*	x	u
COC(=O)c1sccc1NC(=O)c1ccc2c(c1)OCO2	-4%	-2%	3%	6%[2.3 µM]	27%	0%
O=c1oc2ccccc2c(O)c1/C=C1\C=Nc2ccccc21	0%	-3%	-2%	27µM*	-13%	13%
COc1cccc(/C=C2\SC(=S)N(C(C)C(=O)NC3C=CS(=O)(=O)C3)C2=O)c1 (configuration not stated)	x	12%	9%	u	x	-6%
O=C(Nc1nc(-c2cccs2)cs1)c1cccc(S(=O)(=O)N2CCCCCC2)c1	-1%	u	9%	15µM*	-68%	-8%
Cc1ccnc(NC(=O)c2ccc3c(c2)S(=O)(=O)c2ccccc2C3=O)c1	x	24%	7%	15µM*	x	u
Cc1ccc(/C(O)=C/c2nc3ccccc3oc2=O)cc1	x	-1%	-6%	3µM*	x	-3%
Cc1cccc(NC(=S)NNC(=O)c2csc(C(C)C)c2)c1	1%	1.8µM*	13%	5.4µM*	11µM*	2.5µM*
CCOC(=O)Cc1csc(NC(=O)Nc2ccc(C)cc2)n1	x	21%	0%	3µM*	x	17%
Cc1cc(C)cc(NC(=O)c2sc3nc(C)cc(C)c3c2N)c1	x	3.2µM*	u	9.5µM*	x	1.8µM*
O=C(NCc1ccccc1Cl)c1ccc(NC(=O)N2CCSc3ccccc32)cc1	x	x	x	-9%	5%	x
COc1ccc(CNc2nc3ccccc3n2C)c(OC)c1	-16%	2.5µM*	u	12µM*	x	3.2µM*
CCOC(=O)COc1ccc(-c2nnc(-c3ccccc3)o2)cc1	-1%	11%	21%	6µM*	x	3%
COc1cccc(/C=N/NC(=O)c2cc3c(OC)cccc3[nH]2)c1O	-2%	-36%	-2%	-19%	-109%	-27%
Cc1cccc(N(O)C(=O)Nc2cccc(Cl)c2)c1	x	28%	u	17µM*	x	24%
SMILES	KinaseGlo FLuc	Rab9 promoter act	ELG1 genotoxic	FLuc modulator	SMN2 splice up	NPC1 prom act
COc1cccc(/C=N/Nc2nccnc2Cl)c1O	11µM*	-23%	2.6µM*	2.7µM*	-66%	-18%
CCOc1ccc(N(C)C(=O)c2oc(=O)c3ccccc3c2-c2ccccc2)cc1	x	x	x	3%	-25%	x
O=C(CN1C(=O)c2ccccc2S1(=O)=O)c1ccc(F)c(F)c1	x	u	-2%	11µM*	x	u
CN(C)c1ccc(/C=C(\C#N)C(=O)c2ccccc2)cc1	x	0%	7%	0.43µM*	x	-3%
CC1(C)CC(=O)C2=C(C1)O[C@@]1(CCCCN3C(=O)c4ccccc4C3=O)Cc3ccccc3C2O1	x	-12%[1.84 µM]	x	2%[11.5 µM]	x	-4%[1.84 µM]
O=C(Nc1ccc(N2CCCC(O)C2)cc1)c1snc2c(=O)[nH]cnc12 (configuration not stated)	-6%	18%	u	2.1µM*	u	17%
CN1CCN(C(=O)c2cc3cc(F)ccc3[nH]2)CC1	x	3%	0%	-14%	x	2%
Cc1ccc(CN2CCSc3ccc(C(=O)N4CCN(c5ccc(Cl)cc5)CC4)cc32)cc1	x	x	x	1%	-1%	x
O=C(Nc1cccc(-c2nc3ncccc3o2)c1)c1ccccc1	1%	2%	-5%	u	-31%	0%
Cc1ccc(N=Cc2c(C)[nH]n(-c3nc4ccccc4[nH]3)c2=O)cc1	5µM*	u	2%	6.7µM*	-8%	u
Cn1c(C(=O)NCc2ccccn2)cc2c(=O)n3ccccc3nc21	2%	2µM*	u	15µM*	14µM*	u
CCOC(=O)c1nc2sc3c(c2c(=O)[nH]1)CCCC3	-3%	-1%	-6%	19µM*	3%	1%
CC(O)c1cccc(NC(=O)CCCc2ccccc2)c1 (configuration not stated)	-5%	29%	4%	-13%	x	10%
CC(C)(C)c1ccc(C(=O)NC(Cc2c[nH]c3ccccc23)C(=O)OCC(=O)c2ccc(Cl)cc2)cc1 (configuration not stated)	x	x	x	-4%	x	x
COc1ccc(/C(C)=N/NC(=O)c2nc(C)cc(C)n2)cc1	-6%	u	5.6µM*	24µM*	11µM*	u
Cc1ccc(NC(=O)Cn2c(-c3cncs3)nc3ccccc32)cc1Br	x	x	x	-1%	x	x
Nc1c(-c2cccs2)cnn1-c1nc(-c2ccc(Cl)cc2Cl)cs1	-6%	0%	5%	u	3%	-2%
O=C(Nc1nc2ccc(S(=O)(=O)N3CCOCC3)cc2s1)c1cccs1	x	28%	3%	19µM*	x	27%
CCCCS/C(N)=N/N=C/c1ccccc1O	-4%	3.2µM*	u	13µM*	3%	u
COc1ccc2[nH]c3nc(SC(C)C)nnc3c2c1	-13%	0.79µM*	8%	0.34µM*	u	0.71µM*
CC(=O)c1ccc(NC(=O)c2ccc3nc(-c4ccco4)c(-c4ccco4)nc3c2)cc1	-4%	-7%	-8%	12µM*	14%	-8%
CCOc1cccc(C(=O)Nc2ccc(N(CC)CC)cc2)c1	-3%	7%	u	13µM*	23%	15%
CCC(NC(=S)NCc1ccc(F)cc1)c1ccc(C)cc1 (configuration not stated)	x	1%	-13%	2%	x	-1%
Cc1cc(=O)oc2cc3oc(=O)cc(C)c3cc12	x	-1%	-4%	-2%	x	2%
